Assay outcomes (PubChem BioAssay)
An excerpt weighted towards active compounds, which were near 2.9% of everything screened.
DRD3 antagonist = antagonists of human D3 dopamine receptor; max response, negative = inhibition, %; P35462; 2.5% of 360,000 active; AID 652054; D3R cells, DiscoveRx beta-arrestin luminescence, antagonist mode; hits give low values; in the data active = max response below about -50%; inconclusive = no clear call, values can overlap the other calls; also: % is scaled to controls: 0 for no effect and ±100 for the full control effect
Target sequence (P35462 whole entry, looked up): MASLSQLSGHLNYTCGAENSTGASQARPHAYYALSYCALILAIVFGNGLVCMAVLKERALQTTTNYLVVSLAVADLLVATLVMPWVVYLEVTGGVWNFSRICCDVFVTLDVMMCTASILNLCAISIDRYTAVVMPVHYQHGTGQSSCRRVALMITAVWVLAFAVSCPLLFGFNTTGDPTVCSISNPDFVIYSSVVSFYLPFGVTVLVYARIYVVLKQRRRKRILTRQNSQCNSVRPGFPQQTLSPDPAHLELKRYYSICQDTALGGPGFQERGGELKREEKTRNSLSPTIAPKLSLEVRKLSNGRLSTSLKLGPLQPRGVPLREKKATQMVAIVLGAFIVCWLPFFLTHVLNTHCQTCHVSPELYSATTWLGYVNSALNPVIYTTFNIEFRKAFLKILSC
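Cells expressing the human receptor were seeded at 1500 cells/well, incubated overnight at 37 degrees C in 5% CO2, then exposed to library compounds with dopamine controls for 90 minutes at 37 degrees C before luminescent detection.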
a7 integrin act = activators of alpha7 integrin expression for muscular dystrophy; Potency, µM (doses to about 38.3 µM), inactives show at the highest dose activation, hits mostly activators; AID 624291; alpha7betagal myoblasts, beta-gal FDG fluorescence, 48 h; 0.064% of 350,000 active; active = well fitted activation curve with a large enough effect; inconclusive = small, poorly fitted or top-dose-only effect; inactive = no such curve, though single readings can be large or run the other way;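 also: potency is read from the fitted curve at half-maximal effect; 100% = response of the positive control SU9516; nearly all actives have a fitted effect of over 60% in size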
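alpha7betagal+/- myoblasts (passage 13, 250/well) treated 48 h at 37C with compounds at 1:260 dilution of DMSO stock. Lysed, then beta-galactosidase activity read as FDG fluorescence (ex 480/em 540) after 30 min, with pre-read for autofluorescence.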
D3 ag = D3 dopamine receptor (human) agonism | 0.58% of 410,000 active | D3R DiscoveRx beta-arrestin cells, luminescence, 90 min | P35462 | max activation, %; in the data active = max activation above about 30%; also: 0% is about no effect
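Cells at 1500/well, incubated overnight, then treated with pinned compounds (dopamine as control) for 90 min at 37 degrees C. DiscoveRx reagent added for 30 - 60 minutes at room temperature; luminescence read.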
Numbers without * were called inactive; u = inconclusive; x = not tested or not shown; [ ] = dose if it differs, or a comment.

SMILES	DRD3 antagonist	a7 integrin act	D3 ag
CC(=O)N1N=C2c3ccccc3CCC2C1c1ccc(F)cc1 (stereo not given)	2	-7%	6
COc1ccccc1C(=O)N1CCC(N2CCN(c3ccccc3)CC2)CC1	-19	-23%	53*
O=C(c1ccc(F)cc1)C1CCN(CCn2c(=O)[nH]c3ccccc3c2=O)CC1	-51*	x	-58
CCN1CCCC(OC(=O)Nc2ccccc2)C1 (stereo not given)	u	21%	-5
O=C(COC(=O)Cc1ccc(Cl)c(Cl)c1)NCCc1ccccc1	14	1%	2
O=C(COC(=O)c1ccccc1O)NC12CC3CC(CC(C3)C1)C2	10	-24%	-4
Cc1ccc(SCCN2CCN(Cc3ccccc3)CC2)cc1	u	-20%	-18
Cc1ccc(NC(=O)CCC(=O)OCC(=O)c2ccc(-c3ccccc3)cc2)cc1	14	2%[7.66 µM]	-10
OCCn1c(-c2ccc(F)cc2)csc1=Nc1ccccc1	-11	17%	-2
Clc1ccc(-c2nc3ncccn3c2Nc2ccc3c(c2)OCO3)cc1	-8	-1%	-3
Cc1ccc(-n2c(SCC(=O)Nc3cccc(S(N)(=O)=O)c3)nc3ccccc32)cc1	52	-36%	44*
Cc1nn(-c2ccccc2)c(NC(=O)c2cccs2)c(-c2ccccc2Cl)c1=O	-59*	-3%	-7
Cn1nnc(NC(=S)NC(=O)Cc2ccccc2)n1	-64*	-10%	-12
CC12CCC(C(=O)N(CCCCN3CCN(c4ccccn4)CC3)C1=O)C2(C)C (stereo not given)	-11	-11%	86*
Cc1ccc(OCC(=O)Nc2ccc(S(=O)(=O)N(Cc3ccccc3)c3ccccc3)cc2)cc1	x	x	-17
O=C(Nc1cccc(Cl)c1)c1ccc(NCCCN2CCOCC2)c([N+](=O)[O-])c1	-89*	-58%	-12
COc1cccc(-c2cnc3c(NC(C)=O)cc(-c4ccc(C(=O)NC5CC5)cc4)cn23)c1	73	x	7
CC(C)C[C@H](NC(=O)c1[nH]cnc1C(=O)N[C@@H](Cc1ccccc1)C(=O)OCc1ccccc1)C(=O)OCc1ccccc1	0	10%	-8
CC(C)C[C@@H](CN)NC(=O)c1nc[nH]c1C(=O)N[C@@H](Cc1ccccc1)C(=O)CNC[C@H](C)NC(=O)c1nc[nH]c1C(=O)N[C@@H](CC(C)C)C(=O)O	7	13%	7
CCN(CC(=O)Nc1ccc(NC(C)=O)cc1)CC(=O)Nc1cccc(Cl)c1	-17	0%	-12
Cc1ccc(-c2nn(-c3ccccc3)cc2/C=N/NC(=O)c2ccc(Br)o2)cc1	1	26%	39*
O=C1CC(N(Cc2cccs2)C(=O)Nc2ccccc2)C(=O)N1c1ccc(Cl)cc1 (stereo not given)	-4	17%	4
O=S(Cc1ccc(Br)cc1)Cc1nnc(SCc2c(Cl)cccc2Cl)n1-c1ccccc1 (stereo not given)	2	u	5
COC(C[C@H]1O[C@H]1[C@H](O)[C@H](C)OCc1ccccc1)OC	12	9%	37*
CCc1ccc(Nc2n[n+](-c3ccccc3)c(-c3cc(OC)c(OC)cc3Br)s2)cc1	-51*	10%	-9
SMILES	DRD3 antagonist	a7 integrin act	D3 ag
Cc1ccccc1NC(=O)CCSc1nnnn1-c1ccccc1	-23	2%	31*
COC(=O)c1[nH]c2ccc(C)cc2c1NC(=O)Oc1ccccc1	-6	20%	-1
O=C(O)CNc1ccccc1C(=O)O	28	43%	1
Fc1ccc(OCCCCCCN2CCCC2)cc1	-29	-37%	-33
COc1ccc(C2NCCO2)cc1OC (stereo not given)	-22	-5%	-1
COc1cc(OC)nc(Nc2nc(C(N)COCc3ccccc3)cs2)n1 (stereo not given)	-74*	x	-6
CCCCOc1ccc(C(C)NC(=O)CCS(=O)(=O)Cc2ccc(Cl)cc2)cc1 (stereo not given)	-7	25%	2
O=C(CCN1CCN(c2ccccc2F)CC1)Nc1ccc2c(c1)OCO2	314	8%	40*
COc1cccc(C(=O)N2CCC[C@@H]2C(=O)N2CCC[C@@H]2C(=O)NCc2ccccc2Cl)c1	20	x	0
O=C(NCCCN1CCCC1)C1CCC(=O)N1C1CCCCC1 (stereo not given)	-12	4%	1
COCCN(C(=O)C(=O)NC1CCCC1)C(C(=O)NC1CCCC1)c1ccccc1F (stereo not given)	13	14%	2
COC(=O)c1sc2ncn(N)c(=O)c2c1C	6	0%	2
COc1ccc(C(=O)C2CCCN(Cc3c(F)ccc(F)c3F)C2)c(OC)c1 (stereo not given)	-21	-11%	-18
CC(C)[C@@H]1Cc2[nH]c(=S)[nH]c(=O)c2[C@H](C)O1	-10	x	7
Cc1[nH]c(C)c(S(=O)(=O)Nc2cccc(Cl)c2C)c1C(=O)N1CCCCC1	-51*	2%	-5
COc1cc(C2NC(=O)NC(C)=C2C(=O)OC2CCCCC2)cc(Cl)c1O (stereo not given)	-3	-10%	2
O=C(c1ccco1)N(Cc1cccnc1)c1nc2c(F)cc(F)cc2s1	x	x	1
O=S1(=O)N=C2CCCN2C(c2ccc(F)cc2)N1 (stereo not given)	-23	-6%	-2
O=C(NCCc1ccc(O)c(O)c1)C1COc2ccccc2O1 (stereo not given)	13	19%	92*
Cc1cc2c(C)nc(N/N=C/c3ccc([N+](=O)[O-])cc3)nc2o1	-5	u	3
NC(=O)COCCN1CCN(C(c2ccccc2)c2ccc(Cl)cc2)CC1 (stereo not given)	x	x	-25
COc1ccc(C(=O)Nc2sc(C)c(C)c2CN2CC(C)OC(C)C2)cc1 (stereo not given)	-10	-1%	19
Cc1ccc(S(=O)(=O)Nc2ccc3c(c2)nc(CCN2CCCCC2)n3C)cc1	-79*	-34%	-37
CN1CCN(C(c2ccc(F)cc2)c2ccc3cccnc3c2O)CC1 (stereo not given)	-27	-29%	-2
COc1ccc2c(c1)CO[C@@]21O[C@H](CCO)C[C@H](O)[C@H]1O	-16	x	-8
SMILES	DRD3 antagonist	a7 integrin act	D3 ag
COc1ccc(NC(=O)c2ccc(CN3CCc4ccccc4C3)cc2)c(OC)c1	-101*	-4%	-29
CCn1c2c(c3cc(OCC(C)C)ccc31)CCCC2=O	-9	23%	-16
CCOc1ccccc1CNC(=O)Cn1ncn2nc(-c3cccs3)cc2c1=O	x	x	7
CCc1oc2ccccc2c1C(=O)c1cc(Br)c(O)c(Br)c1	16	x	-17
COCCCNc1nc2ccccc2nc1NS(=O)(=O)c1ccc(OC)cc1	13	57%	2
Cc1ccc(S(=O)(=O)Nc2ccc3c(c2)nc(CCN2CCN(c4ccccn4)CC2)n3C)cc1	-61*	-17%	0
CC(=O)Nc1cc2c(nc1C)nc(C)n2Cc1ccc(Br)cc1	-68*	10%	-3
O=C(OCC(=O)N1CCCc2ccccc21)c1ccccc1OC(F)F	4	29%	-5
Cc1ccc(S(=O)(=O)N(CC(=O)NCc2ccccn2)c2ccc(Cl)cc2)cc1	-12	-1%	-2
C=CCN(CC=C)C(=O)c1ccc(OC2CCN(S(=O)(=O)N(C)C)CC2)cc1	10	5µM*	0
